# Compound activity as filed in PubChem.
# Compounds with a hit are over-represented: about 19% of the library has one in this group of screens.
# HT1080 IDH1KD tx – HT-1080 IDH1 knockdown cell toxicity (counter line); AID 686971; 360,000 compounds, 2% hits; HT-1080 IDH1 knockdown viability, ATP luminescence, 48 h; Potency, µM (doses to about 46.1 µM), for the others: at the top dose activity, negative = toxicity, actives largely listed as cytotoxic;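 note: potency is the fitted concentration of half-maximal effect; 0% = DMSO wells and -100% = cell-free medium wells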
#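 IDH1KD HT-1080 cells, 750/well, RPMI + 5% FBS; compound pinned after 2 h settling; 48 h, 37 °C; CellTiter-Glo luminescence; % activity normalised to DMSO and no-cell wells; curves fitted, classed by r2 and efficacy.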
# HT1080NT lethal – kills 2HG-producing HT-1080-NT fibrosarcoma cells; HT-1080-NT fibrosarcoma viability, CellTiter-Glo ATP luminescence, 48 h; Potency, µM (doses to about 46.1 µM), without a hit: top-dose activity, negative = less viability, most hits filed as cytotoxic; 360,000 compounds, 1.6% hits; AID 686970;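 note: NT is the 2HG producing partner of a matched IDH1 knockdown line; potency is the fitted concentration of half-maximal effect; 0% = DMSO-treated cells and -100% = media-only wells without cells; nearly all actives have a fitted effect of over 55% in size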
#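 A 48-hour cytotoxicity screen used HT-1080-NT cells plated 2 hours before compound delivery. ATP-based CellTiter-Glo luminescence measured viability, normalized to DMSO and no-cell controls.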
# TDP1 cell CPT – growth inhibition of DT40 Tdp1-/-;hTDP1 cells with camptothecin (screen for TDP1 inhibitors); chicken DT40 Tdp1-/-;hTDP1 cells + 20 nM CPT, ATP luminescence, 48 h; Potency, µM (top dose mostly 46.2 µM), inactives show top-dose activity change, negative = growth inhibition, usual class: inhibitors; 420,000 compounds, 12% hits; AID 686979; note: potency is the fitted concentration of half-maximal effect; nearly all actives have a fitted effect of over 55% in size
#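 Cell growth measured by CellTiter-Glo luminescence after a minimum 48 h, 37 C compound exposure with 20 nM CPT in Tdp1-knockout DT40 cells stably expressing hTDP1, seeded 400/well; qHTS titration format.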
# IL-1B inflam inh – inhibitors of inflammasome signaling (IL-1 beta secretion) | THP-1 LPS/ATP IL-1B secretion, AlphaLISA, 16 h; hits give low values | activity change, % at 57.5 µM | 360,000 compounds, 4.7% hits | AID 743279; in the data active = activity change below about -50%; inconclusive = mostly about -30% to -49%
#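 Secreted IL-1B measured by AlphaLISA bead assay after 16 h compound exposure of THP-1 cells; compounds (final up to 57.5 uM) added 1 h before LPS (250 ng/mL) and ATP (1.25 mM) stimulation; lower signal means less secretion.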
# TDP1 cell noCPT – qHTS for Inhibitors of human tyrosyl-DNA phosphodiesterase 1 (TDP1): qHTS in cells in absence of CPT; DT40 Tdp1-/- hTDP1 cells, no CPT, ATP luminescence, 48 h; Potency, µM (series often up to 46.2 µM), for the others: top-dose activity change, negative = growth inhibition, hits mostly inhibitors; 420,000 compounds, 15% hits; note: potency is the fitted concentration of half-maximal effect; nearly all actives have a fitted effect of over 55% in size
#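 No-CPT arm: Tdp1-/-;hTDP1 DT40 cells (400/well) plus compounds, incubated ≥48 hr at 37 °C. Readout CellTiter-Glo luminescence.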
# An asterisk follows results filed as active; ? = inconclusive; . = no result shown; [ ] = dose if it differs, or a comment. Unless noted, calls come from the whole dose curve; as a rule, active = well fitted curve in the direction sought with a large enough effect; inconclusive = small, poorly fitted or top-dose-only effect, or another doubt; inactive = no such curve, though single readings can be large; an effect the other way counts as inactive or inconclusive. Unless noted, % is set by controls: 0 for no effect and ±100 for the full control effect.
SMILES,HT1080 IDH1KD tx,HT1080NT lethal,TDP1 cell CPT,IL-1B inflam inh,TDP1 cell noCPT
C=CCOc1ccc(/C=C/C(=O)OCC(=O)N2CCC(c3ccccc3)=N2)cc1,-2.6%,0.9%,?,-25.2,-19.6%
CCC1CN(C(=O)Nc2cccc(OC)c2)c2ccccc2O1 (configuration not stated),.,.,?,.,23.1µM*
O=C(CCC(=O)c1ccc(F)cc1)OC1CCOC1=O (configuration not stated),14.5%,17.7%,-4.0%,3.7,-12.6%
Cc1ccc(CNC(=O)c2cn(C)c(=O)c3c2c2ccccc2n3C)o1,-5.9%,9.3%,?,9.5,?
COc1ccc(Cl)cc1NC(=S)Nc1ccccc1C,-1.1%,15.5%,?,-10.2,23.1µM*
COc1cccc(NC(=O)CSCn2nnc3c(=O)[nH]c(Cc4ccc(F)cc4)nc32)c1,.,.,-21.6%,.,4.11µM*
COc1ccc(Cl)cc1NC(=O)CN(C)S(=O)(=O)c1ccc2c(c1)CCCN2C(C)=O,.,.,13µM*,.,8.2µM*
CCCc1nc2ccccc2n1CC(O)COc1ccc(C(=O)OC)cc1 (configuration not stated),.,.,11.6µM*,.,20.6µM*
S=C(NCc1ccco1)Nc1ccc(Cl)c(Cl)c1,?,?,?,-100.6*,?
COc1ccccc1N1CCN(CCCCOc2cccc3ccccc23)CC1,16.4µM*,?,18.4µM*,-56.5*,9.2µM*
CCc1c(C)nc2[nH]nc(-c3ccccc3)n2c1=O,15.7%,18.6%,?,27.7,?
COC(=O)c1ccccc1Oc1cc(C(F)(F)F)nc(-c2ccccn2)n1,-0.3%,12.5%,-13.2%,-4.2,?
COC(=O)[C@@]12CCCN1[C@H](c1ccc(-c3ccccc3)c(OC)c1)[C@H]1C(=O)N(C)C(=O)[C@H]12,4.9%,5.5%,?,7.1,-28.7%
CCCCOCCCNC(=O)c1ccc(OCC)cc1,4.3%,0.2%,-28.4%,7.7,?
O=C(NCc1ccccc1CN1CCCC1)c1cccc(N2CCCC2=O)c1,8.7%,6.8%[9.24 µM],-4.3%,5.0,-3.8%
Cc1cc(Cl)c(C(=O)Nc2cccc(C(F)(F)F)c2)c(C)n1,-11.5%,-15.7%,-28.1%,-53.7*,-28.5%
O=C(NC1CC1)c1ccc2sc([C@@H]3O[C@H](CO)[C@H](O)[C@H](O)[C@H]3O)nc2c1,13.9%,5.1%,15.3%,13.8,3.0%
CCCCOC(=O)NC1CCS(=O)(=O)C1 (configuration not stated),24.0%,13.4%,3.5%,5.0,-2.0%
c1cnc2ccc(C(c3nnnn3C3CCCC3)N3CCN(c4nc5ccccc5s4)CC3)cc2c1 (configuration not stated),-11.2%,-3.6%,?,-53.0*,?
CN1C2C=C(N(CCc3c[nH]c4ccccc34)C(=O)c3ccc(Cl)cc3)CC1CC2 (configuration not stated),?,?,?,-14.7,?
CC(NC(=O)C(C)N1CCN(S(=O)(=O)c2ccccc2)CC1)c1ccccc1 (configuration not stated),5.6%,-4.6%,-15.2%,-0.2,-16.3%
Cc1cc(C)c2nc(N3CCN(C(=O)c4ccco4)CC3)sc2c1,?,18.8%,-2.6%,-29.3,-2.9%
CCOC(=O)c1ccc(NC(=O)C2=C(C)C(=O)OC23CCN(C(C)=O)CC3)cc1,.,.,27.1%,.,1.9%
CCN1C[C@@H]2[C@@H]3C(=O)N(C)C(=O)[C@@H]3[C@](CC)(C1=O)N2C(=O)c1ccccc1,2.4%,14.0%,-6.3%,8.7,1.6%
CCc1ccccc1N(C)S(=O)(=O)c1ccc2[nH]cc(C(=O)N3CCc4ccccc43)c(=O)c2c1,?,?,?,-8.7,18.4µM*
SMILES,HT1080 IDH1KD tx,HT1080NT lethal,TDP1 cell CPT,IL-1B inflam inh,TDP1 cell noCPT
COC(=O)[C@@]12CCCCN1[C@H](c1ccc(-c3ccc(F)cc3)cc1)[C@@H]1C(=O)N(C)C(=O)[C@@H]12,-8.7%,-27.9%,20.6µM*,4.1,13µM*
CC(C)c1ccccc1NC(=O)C(Cc1c[nH]c2ccccc12)NC(=O)OC(C)(C)C (configuration not stated),.,.,18.4µM*,.,?
NCCN,.,.,5.4%,.,-5.8%
COc1cc(OC)c(C(=O)/C=C/c2ccccc2)c(O)c1O,-17.5%,-16.2%,?,-100.2*,?
O=C(CSc1ccc(C(F)(F)F)cn1)Nc1ccccc1,9.9%,17.1%,3.1%,-9.0,-1.6%
COc1ccc(C(=O)COC(=O)CNC(=O)c2ccc(Cl)cc2Cl)c(OC)c1,15.3%,10.6%,0.5%,-1.5,-28.6%
CCCCC1=CC2=C(c3ccco3)C(=O)C(C)(OC(=O)c3ccc(OC)cc3)C(=O)C2=CN1CCCOC(C)C (configuration not stated),0.0%,1.8%,5.17µM*,-14.4,6.51µM*
Nc1ccc(S(=O)(=O)NN=Cc2ccccc2[N+](=O)[O-])cc1,13.2%,10.0%,?,-8.1,?
Cc1ccc(/C=C2/C(=N)N3N=C(CC(=O)N4CCCC4)SC3=NC2=O)o1,2.7%,1.6%,?,6.3,?
CCCCN(CCCC)S(=O)(=O)c1ccc(C(=O)Nc2nnc(CSC)o2)cc1,?,-10.7%,14.6µM*,63.1,9.2µM*
COc1ccccc1CNC(=O)c1cc2cccc3c2n1CCS3,.,.,18.4µM*,.,?
Cc1cc(C(=O)NNC(=O)c2ccc(C(F)(F)F)cc2)no1,15.2%,0.1%,3.8%,.,-13.7%
COc1cc(OC)c2c(C)cc(=O)oc2c1C(CCN1CCN(c2ccccc2)CC1)c1ccc2c(c1)OCO2 (configuration not stated),-13.4%,-12.7%,5.17µM*,48.4,20.6µM*
CCc1ccc(NC(=O)c2sc(-n3nc(C)c(Cc4ccc5c(c4)OCO5)c3C)nc2C)cc1,.,.,-2.7%,.,-20.2%
COc1ccc(OC)c(NC(=O)c2c(NCc3sccc3C)sc3c2CCCCC3)c1,.,.,7.31µM*,.,2.59µM*
CN(C)CCC(=O)N1c2ccccc2Sc2ccc(C(F)(F)F)cc21,3.9%,0.7%,23.1µM*,-2.5,?
